What all share (parameters): scale not given: direction of the effect not stated beside the values
For assay [1], the target named is Protein translocase subunit SecA (Escherichia coli (strain K12)) (UniProt P10408). Kind of assay: Assay to Identify E. coli SecA ATPase Inhibitors. The class given is functional. Particulars: 30 µM.
For assay [2], the target named is T1, Ubiquitin-activating enzyme e1, putative (Leishmania donovani (strain BPK282A1)) (UniProt E9BSI1).
T1 sequence (whole entry): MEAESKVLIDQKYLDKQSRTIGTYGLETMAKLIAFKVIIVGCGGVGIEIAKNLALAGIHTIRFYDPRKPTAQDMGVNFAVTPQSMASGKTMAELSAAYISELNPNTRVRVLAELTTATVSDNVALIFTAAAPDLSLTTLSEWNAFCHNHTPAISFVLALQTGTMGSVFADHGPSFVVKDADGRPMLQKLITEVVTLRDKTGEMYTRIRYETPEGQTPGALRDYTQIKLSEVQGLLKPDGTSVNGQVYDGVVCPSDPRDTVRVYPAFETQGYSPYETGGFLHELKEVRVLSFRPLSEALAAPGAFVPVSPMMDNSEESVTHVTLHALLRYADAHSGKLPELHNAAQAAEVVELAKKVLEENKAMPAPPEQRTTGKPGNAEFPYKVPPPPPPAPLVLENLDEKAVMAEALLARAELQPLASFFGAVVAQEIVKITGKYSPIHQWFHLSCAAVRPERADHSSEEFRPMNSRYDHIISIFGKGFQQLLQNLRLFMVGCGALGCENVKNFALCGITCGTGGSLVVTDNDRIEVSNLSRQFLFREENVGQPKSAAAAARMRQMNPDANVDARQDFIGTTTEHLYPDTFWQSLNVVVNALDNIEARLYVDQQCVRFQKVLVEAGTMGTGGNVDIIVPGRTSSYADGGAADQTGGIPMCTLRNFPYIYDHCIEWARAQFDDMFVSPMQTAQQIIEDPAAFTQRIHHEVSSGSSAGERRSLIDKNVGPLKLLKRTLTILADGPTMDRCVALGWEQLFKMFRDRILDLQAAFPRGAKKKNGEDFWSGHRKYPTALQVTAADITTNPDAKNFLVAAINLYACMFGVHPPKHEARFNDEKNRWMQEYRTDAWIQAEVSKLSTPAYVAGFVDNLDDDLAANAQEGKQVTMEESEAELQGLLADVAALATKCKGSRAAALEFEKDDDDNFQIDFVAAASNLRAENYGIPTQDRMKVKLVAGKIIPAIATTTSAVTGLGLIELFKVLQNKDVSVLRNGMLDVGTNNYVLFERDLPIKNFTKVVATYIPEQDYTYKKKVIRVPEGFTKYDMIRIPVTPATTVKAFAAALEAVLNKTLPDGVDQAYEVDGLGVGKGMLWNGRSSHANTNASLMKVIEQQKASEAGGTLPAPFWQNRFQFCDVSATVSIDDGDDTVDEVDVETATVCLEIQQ
Kind of assay: Leishmania donovani Ubiquitin Activating Enzyme (LdE1). In kind it is functional. The settings on record: 30 µM.

The target in assay [3] is AMP-activated protein kinase, AMPK (Homo sapiens) (UniProt P54646+O43741+P54619+Q9UGJ0+Q9Y478+Q13131+Q9UGI9). Kind of assay: AMP-dependent Kinase enzyme assay. An in vitro enzyme assay that detects ADP turnover that is directly proportional to AMPK activity. This uses naive AMPK that is activated during the assay with MK-8722. The class given is functional. The settings on record: 30 µM.

Assay [4] addresses Sialic acid-binding Ig-like lectin 9 (Homo sapiens) (UniProt Q9Y336). The assay can be described thus: Hs-Siglec9 ALPHAscreen SOP 20170721. The settings on record: 10 µM.
A further assay relates to Trypanosoma cruzi. The assay can be described thus: Trypanosoma cruzi phosphomannomutase and mannose-1-phosphate guanylyltransferase assay. The settings on record: 10 µM. The class given is functional.
Assay [5] addresses T2, Arginase-2, mitochondrial (Homo sapiens) (UniProt P78540).
T2 sequence (whole entry): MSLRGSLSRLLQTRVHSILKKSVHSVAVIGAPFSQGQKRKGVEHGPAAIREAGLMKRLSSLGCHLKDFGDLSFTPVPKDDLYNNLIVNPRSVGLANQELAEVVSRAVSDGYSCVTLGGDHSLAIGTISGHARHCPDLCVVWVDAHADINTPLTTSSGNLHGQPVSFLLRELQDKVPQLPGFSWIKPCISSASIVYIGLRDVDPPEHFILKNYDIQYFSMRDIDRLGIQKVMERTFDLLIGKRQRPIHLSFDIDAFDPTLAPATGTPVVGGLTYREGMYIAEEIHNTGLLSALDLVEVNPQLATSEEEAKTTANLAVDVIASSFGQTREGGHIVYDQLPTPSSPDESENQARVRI
The assay can be described thus: in vitro enzyme assay to detect the production of urea directly proportional to the activity of Arginase II. Note: in the data most compounds retested in dose-response had high values. The class given is functional. Particulars: 33.3 µM.

In assay [6] the target is T3, Proteasome subunit beta (Trypanosoma cruzi) (UniProt O96673).
T3 sequence (whole entry): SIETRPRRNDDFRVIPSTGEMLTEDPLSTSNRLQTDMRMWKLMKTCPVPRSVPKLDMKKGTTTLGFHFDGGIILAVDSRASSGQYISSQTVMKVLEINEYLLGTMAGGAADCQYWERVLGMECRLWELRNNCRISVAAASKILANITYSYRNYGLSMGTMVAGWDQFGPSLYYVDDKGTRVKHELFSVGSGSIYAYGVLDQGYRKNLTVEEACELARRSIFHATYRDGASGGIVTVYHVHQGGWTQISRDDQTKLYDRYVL
Kind of assay: Trypanosoma cruzi proteasome chymotrypsin-like activity (TcProtChymo) assay. Note: in the data most compounds retested in dose-response had high values. In kind it is functional. The settings on record: 9.37 µM.

For another assay, the species on record is Homo sapiens. Kind of assay: To identify inhibition of the IFN signalling (Jak-Stat) pathway via expression of an eGFP reporter gene under the control of an IFN-stimulated response element (ISRE) containing MxA promoter. In kind it is functional. Particulars: 30 µM.
Assay [7] has as its target T4, Tyrosyl-tRNA synthetase, putative (Trypanosoma cruzi (strain CL Brener)) (UniProt Q4DSP6).
T4 sequence (whole entry): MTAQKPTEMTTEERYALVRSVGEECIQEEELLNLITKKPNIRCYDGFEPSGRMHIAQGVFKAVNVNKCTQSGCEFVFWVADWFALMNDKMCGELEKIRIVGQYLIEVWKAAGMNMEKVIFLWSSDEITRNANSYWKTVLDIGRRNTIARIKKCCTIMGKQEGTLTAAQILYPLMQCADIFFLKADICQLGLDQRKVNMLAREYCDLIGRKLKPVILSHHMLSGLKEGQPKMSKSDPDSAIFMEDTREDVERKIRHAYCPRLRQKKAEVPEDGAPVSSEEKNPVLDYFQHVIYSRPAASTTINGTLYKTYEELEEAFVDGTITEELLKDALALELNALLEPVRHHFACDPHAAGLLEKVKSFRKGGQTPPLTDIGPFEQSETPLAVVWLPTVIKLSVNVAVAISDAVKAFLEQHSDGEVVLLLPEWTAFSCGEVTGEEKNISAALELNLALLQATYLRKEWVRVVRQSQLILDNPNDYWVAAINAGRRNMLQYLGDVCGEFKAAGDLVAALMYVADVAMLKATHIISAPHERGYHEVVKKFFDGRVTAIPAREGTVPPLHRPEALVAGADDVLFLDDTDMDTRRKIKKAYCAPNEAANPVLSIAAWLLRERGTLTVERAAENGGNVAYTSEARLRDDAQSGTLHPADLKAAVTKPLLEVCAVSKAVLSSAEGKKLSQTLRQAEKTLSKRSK
Kind of assay: Trypanosoma cruzi tyrosyl tRNA synthetase (TcYRS) _High Tyrosine SOP. Note: in the data most compounds retested in dose-response had high values. The class given is functional. The settings on record: 30 µM.

In assay [8] the target is T4, Tyrosyl-tRNA synthetase, putative (Trypanosoma cruzi (strain CL Brener)). Kind of assay: Trypanosoma cruzi tyrosyl tRNA synthetase (TcYRS) SOP. In kind it is functional. The settings on record: 30 µM.
The target in assay [9] is Chromo domain-containing protein 1 (Saccharomyces cerevisiae (strain ATCC 204508 / S288c) (Baker's yeast)) (UniProt P32657). Kind of assay: ScCHD-1 Enzyme Inhibition Assay. Note: in the data most compounds retested in dose-response had high values. The class given is functional. The settings on record: 30 µM.

For some assays here: Results with a measured potency or affinity are listed apart.

Chain of Protein translocase subunit SecA (Escherichia coli (strain K12)) (P10408 whole entry): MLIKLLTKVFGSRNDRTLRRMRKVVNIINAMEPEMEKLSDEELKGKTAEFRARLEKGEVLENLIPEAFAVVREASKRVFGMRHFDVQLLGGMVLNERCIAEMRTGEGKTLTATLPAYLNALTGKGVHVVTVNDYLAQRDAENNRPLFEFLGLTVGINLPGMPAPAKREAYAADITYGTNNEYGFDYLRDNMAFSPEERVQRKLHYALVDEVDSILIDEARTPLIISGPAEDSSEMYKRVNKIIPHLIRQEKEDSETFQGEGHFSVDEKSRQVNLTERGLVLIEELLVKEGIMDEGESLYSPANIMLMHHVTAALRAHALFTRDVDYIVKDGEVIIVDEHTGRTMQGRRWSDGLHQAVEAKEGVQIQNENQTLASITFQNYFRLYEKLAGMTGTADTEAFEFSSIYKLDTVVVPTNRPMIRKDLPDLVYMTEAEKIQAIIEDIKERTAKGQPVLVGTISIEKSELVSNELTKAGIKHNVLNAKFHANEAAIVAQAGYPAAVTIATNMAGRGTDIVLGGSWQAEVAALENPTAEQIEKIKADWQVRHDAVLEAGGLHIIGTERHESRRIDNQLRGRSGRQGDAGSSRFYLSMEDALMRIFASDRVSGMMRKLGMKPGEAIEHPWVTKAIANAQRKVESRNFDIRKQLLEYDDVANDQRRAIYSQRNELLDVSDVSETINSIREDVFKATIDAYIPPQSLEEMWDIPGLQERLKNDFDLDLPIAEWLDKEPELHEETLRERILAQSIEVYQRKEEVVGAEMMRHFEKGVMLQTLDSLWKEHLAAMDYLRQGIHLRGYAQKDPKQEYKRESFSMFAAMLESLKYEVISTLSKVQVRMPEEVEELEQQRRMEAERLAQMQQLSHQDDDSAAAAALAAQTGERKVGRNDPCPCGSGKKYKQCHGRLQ
Chain of Chromo domain-containing protein 1 (Saccharomyces cerevisiae (strain ATCC 204508 / S288c) (Baker's yeast)) (P32657 whole entry, the tested form may be a part): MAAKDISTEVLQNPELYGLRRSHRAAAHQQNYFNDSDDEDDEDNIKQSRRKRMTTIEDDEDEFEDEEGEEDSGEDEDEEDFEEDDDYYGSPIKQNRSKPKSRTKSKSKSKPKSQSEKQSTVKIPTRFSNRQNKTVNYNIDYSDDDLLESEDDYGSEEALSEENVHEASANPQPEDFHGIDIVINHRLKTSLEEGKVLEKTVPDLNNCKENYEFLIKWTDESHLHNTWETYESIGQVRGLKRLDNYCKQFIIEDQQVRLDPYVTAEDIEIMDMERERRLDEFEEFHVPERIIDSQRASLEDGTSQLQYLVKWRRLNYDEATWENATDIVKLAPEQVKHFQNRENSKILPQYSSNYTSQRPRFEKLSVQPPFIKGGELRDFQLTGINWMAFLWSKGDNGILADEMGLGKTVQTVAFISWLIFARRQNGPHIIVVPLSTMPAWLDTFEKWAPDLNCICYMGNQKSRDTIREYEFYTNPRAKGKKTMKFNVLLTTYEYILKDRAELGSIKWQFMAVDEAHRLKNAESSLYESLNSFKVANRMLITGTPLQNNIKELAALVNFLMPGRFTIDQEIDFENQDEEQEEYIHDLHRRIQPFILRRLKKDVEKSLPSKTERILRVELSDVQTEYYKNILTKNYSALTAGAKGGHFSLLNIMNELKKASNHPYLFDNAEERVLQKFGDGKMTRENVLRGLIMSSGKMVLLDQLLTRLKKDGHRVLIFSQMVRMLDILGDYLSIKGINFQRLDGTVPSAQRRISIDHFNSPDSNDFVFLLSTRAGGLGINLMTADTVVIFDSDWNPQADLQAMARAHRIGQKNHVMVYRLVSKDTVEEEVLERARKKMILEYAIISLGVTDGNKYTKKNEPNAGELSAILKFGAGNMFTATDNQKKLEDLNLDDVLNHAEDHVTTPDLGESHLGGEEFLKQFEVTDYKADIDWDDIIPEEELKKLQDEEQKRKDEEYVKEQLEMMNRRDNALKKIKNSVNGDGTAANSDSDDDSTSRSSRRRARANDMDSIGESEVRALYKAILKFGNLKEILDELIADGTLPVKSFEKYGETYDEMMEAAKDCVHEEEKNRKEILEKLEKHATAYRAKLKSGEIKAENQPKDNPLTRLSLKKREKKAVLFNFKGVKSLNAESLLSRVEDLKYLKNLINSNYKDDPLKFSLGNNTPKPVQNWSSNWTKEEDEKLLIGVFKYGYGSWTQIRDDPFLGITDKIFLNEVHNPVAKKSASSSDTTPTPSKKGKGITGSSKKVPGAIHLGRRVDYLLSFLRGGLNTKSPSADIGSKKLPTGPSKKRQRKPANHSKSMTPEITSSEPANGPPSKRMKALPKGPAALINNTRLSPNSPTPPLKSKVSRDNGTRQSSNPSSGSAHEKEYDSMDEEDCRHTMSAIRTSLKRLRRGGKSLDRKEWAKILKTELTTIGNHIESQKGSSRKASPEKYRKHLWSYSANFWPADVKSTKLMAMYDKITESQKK
Chain of Sialic acid-binding Ig-like lectin 9 (Homo sapiens) (Q9Y336 whole entry): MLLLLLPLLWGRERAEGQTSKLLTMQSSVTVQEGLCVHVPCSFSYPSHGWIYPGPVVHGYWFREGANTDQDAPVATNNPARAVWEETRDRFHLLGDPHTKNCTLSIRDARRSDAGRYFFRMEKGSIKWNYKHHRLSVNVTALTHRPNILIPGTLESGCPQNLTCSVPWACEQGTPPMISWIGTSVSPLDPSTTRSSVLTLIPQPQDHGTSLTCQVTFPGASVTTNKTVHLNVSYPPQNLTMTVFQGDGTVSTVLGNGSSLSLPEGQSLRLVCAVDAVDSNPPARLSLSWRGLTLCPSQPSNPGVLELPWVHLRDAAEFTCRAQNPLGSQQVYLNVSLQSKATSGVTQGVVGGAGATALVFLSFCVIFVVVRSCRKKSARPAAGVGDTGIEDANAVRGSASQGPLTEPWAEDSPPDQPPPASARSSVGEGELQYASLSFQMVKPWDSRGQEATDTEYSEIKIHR

As for `COCCN(Cc1nc2c(cnn2C)c(=O)[nH]1)Cc1ccco1`, the Percent Effect is -2.48% in assay [1]; 16.2% in assay [2]; -7.78% in [3]; -3.6% in assay [4]; -4.43% in the assay with Trypanosoma cruzi; 5.61% in assay [5]. The Percent Effect in assay [6] is 12.6%; in the assay filed under Homo sapiens, 4.47%; in assay [7], 9.36%; in assay [8], 18.5%; in assay [9] it was -4.09%.

On to `Cc1cccc(NC(=O)CNC(=O)Cn2ncc(Cl)c(Cl)c2=O)c1C`, for which the Percent Effect in assay [1] was -1.81%; in assay [2], 0%; in [3] it was 26%; in assay [4] it was 2.69%; in the assay on Trypanosoma cruzi, -8.4%; in [5] it was 0%. For the same molecule, the Percent Effect in assay [6] was 16.6%; in the assay filed under Homo sapiens, 23.8%; in assay [7] it was 11.9%; in assay [8], -1.22%; in [9] it was 7.2%.

Take `CC(C)c1noc(C(C)N2CCN(Cc3ccccc3C#N)CC2)n1` (stereo not given): the Percent Effect in [1] was -0.614%; in [2], -2.63%; in [3], -8.38%; in assay [4], 2.79%; with Trypanosoma cruzi, 4.58%; in [5], -2.52%. The Percent Effect was 3.81% in [6]; 10.1% in the assay listed under Homo sapiens; -3.45% in assay [7]; 3.7% in assay [8]; 2.36% in assay [9].

Turning to `CCNC(=O)NC(=O)CSC(C)c1c(F)cccc1F` (stereo not given), the Percent Effect was -5.95% in [1]; 2.67% in assay [2]; 1.21% in [3]; -3.31% in [4]; -5.55% in the assay with Trypanosoma cruzi; -4.17% in [5]. The Percent Effect is 22.3% in [6]; 10.5% in the assay listed under Homo sapiens; 0.546% in [7]; -1.24% in assay [8]; -6.68% in assay [9].

With `c1ncn(CC2CCCCN2Cc2csc(C3CCCC3)n2)n1` (stereo not given), the Percent Effect in assay [1] was -2.71%; in assay [2], -5.2%; in [3], -0.0278%; in assay [4], 1.89%; with Trypanosoma cruzi, 9.55%; in assay [5], -1.42%. Also, the Percent Effect in [6] came out at 6.93%; in the assay listed under Homo sapiens, 11.4%; in assay [7], 10.7%; in assay [8], 19.5%; in assay [9], 66.7%.

For `COc1ccc(CCNC(=O)NC2CCCC2)cc1OC`, the Percent Effect in assay [1] was 0.159%; in [2], 8.11%; in assay [3], -0.309%; in [4], 3.69%; in the assay with Trypanosoma cruzi, -1.16%; in [5], 3.33%. Moreover, the Percent Effect in assay [6] was 13.3%; in the assay listed under Homo sapiens, 6.13%; in assay [7], 5.82%; in [8] it was 9.76%; in assay [9], -3.01%.

Take `O=C(COc1cccc2c1CCC2=O)NCCOc1ccccc1`: the Percent Effect is -0.203% in assay [1]; 2.63% in assay [2]; -0.945% in assay [3]; -8.98% in [4]; -6.33% in the assay with Trypanosoma cruzi; 3.55% in assay [5]. The Percent Effect in assay [6] was 9.68%; in the assay filed under Homo sapiens it was 40.1%; in [7], -1.06%; in assay [8] it was 0%; in assay [9], -2.69%.

`CC(Oc1ccccc1C(F)(F)F)C(=O)NCC(N)=O` (stereo not given): the Percent Effect was -4.95% in assay [1]; 5.41% in assay [2]; 0.686% in assay [3]; -2.42% in assay [4]; 4.3% with Trypanosoma cruzi; -1.67% in assay [5]. Besides, the Percent Effect was 12.9% in [6]; -26.2% in the assay listed under Homo sapiens; 12.9% in [7]; 15.8% in assay [8]; 2.04% in assay [9].

As to `OCC1CCCN1c1cc(NCCc2c[nH]c3ccccc23)ncn1` (stereo not given), the Percent Effect was -4.95% in assay [1]; 0% in assay [2]; 12.3% in assay [3]; -7.58% in assay [4]; -2.15% in the assay on Trypanosoma cruzi; 0% in [5]. Further, the Percent Effect is 18.6% in assay [6]; 35.3% in the assay listed under Homo sapiens; 1.07% in [7]; 7.5% in assay [8]; -5.88% in [9].

On to `CCc1nc(C2CCCN2C(=O)CCNS(C)(=O)=O)no1` (stereo not given), for which the Percent Effect in [1] was -2.77%; in [2], 27%; in assay [3], -4.56%; in assay [4] it was -1.58%; with Trypanosoma cruzi, 3.25%; in assay [5] it was -2.03%. Also, the Percent Effect is 19% in [6]; 21.8% in the assay listed under Homo sapiens; 7.92% in assay [7]; 23.2% in [8]; -6.19% in assay [9].
